# From PubChem BioAssay
# MCF10A rereplic – inducers of DNA re-replication in MCF 10A breast cells; MCF 10A DNA re-replication, Hoechst nuclear intensity, 48 h; Potency, µM (titrated, usually from 46.1 µM), inactives show top-dose activity, positive = re-replication, hits mostly activators; actives 2.9% (n = 350,000); note: % of control where 0% means no effect; nearly all actives have a fitted effect of over 50% in size
# KB-3-1 cytotox – KB-3-1 parental cell cytotoxicity. Potency, µM (titrated, usually from 46.1 µM), hits mostly cytotoxic. KB-3-1 viability, CellTiter-Glo ATP luminescence, 72 h. actives 1.4% (n = 400,000); note: % is set by controls: 0 for no effect and ±100 for the full control effect; nearly all actives have a fitted effect of over 60% in size
#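 KB-3-1 cells, DMEM (no phenol red) + 10% FBS; compound by pin transfer, 72 h, 37 °C. Readout: CellTiter-Glo luminescence after 10 min. Data normalized, curve-fitted.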
# ELG1 repair inh – blocks ELG1-dependent DNA repair in HEK293T cells; AID 504467; Potency, µM (highest dose often 46.1 µM), for the others: at the top dose activity change, negative = inhibition, usual class: inhibitors; HEK293T ELG1-luciferase reporter, luminescence, 16 h; DNA damage induced by 5-fluorouridine; actives 2.3% (n = 330,000); note: % is set by controls: 0 for no effect and ±100 for the full control effect; nearly all actives have a fitted effect of over 55% in size
#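 Luminescence from the luciferase reporter, measured 30 min after ONE-Glo reagent at room temperature, was the read-out. Beforehand, 2,000 cells per well were exposed for 16 hr at 37 °C to 5-fluorouridine together with compound or vehicle.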
# SW480 rereplic – induces DNA re-replication in SW480 colon adenocarcinoma cells | SW480 DNA re-replication, Hoechst DNA content imaging, 48 h | Potency, µM (series often up to 46.1 µM), for inactives: at the highest dose re-replication activation, hits mostly activators | actives 1.8% (n = 340,000); note: % of control where 0% means no effect; nearly all actives have a fitted effect of over 55% in size
#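 Cells (250 per well) received 23 nL compound or DMSO by pin tool and were kept 48 hr at 37 C, 5% CO2. Nuclei were then stained with Hoechst for 40 min and scanned for DNA content.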
# KB-V1 cytotox – KB-V1 MDR subline cytotoxicity; KB-V1 MDR cells viability, CellTiter-Glo, 72 h; Potency, µM (highest dose often 46.1 µM), hits mostly cytotoxic; actives 3.4% (n = 400,000); AID 1347076; note: % is set by controls: 0 for no effect and ±100 for the full control effect; nearly all actives have a fitted effect of over 60% in size
#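 Readout: CellTiter-Glo luminescence, 10 min after addition. Cells: KB-V1 MDR subline, 72 h at 37 degrees C with compound. Analysis: corrected, normalized data fitted to concentration-effect curves.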
# * = called active by the depositor; i = inactive; ? = inconclusive; · = no result shown; ! = not active in a repeat; [ ] = remark or other dose. The list is not random: actives were taken first. Their share in the collection is about 8.1%. Calls come from the whole dose curve; as a rule, active = well fitted curve in the direction sought with a large enough effect; inconclusive = small, poorly fitted or top-dose-only effect, or another doubt; inactive = no such curve, though single readings can be large; an effect the other way counts as inactive or inconclusive. Potency is the fitted concentration of half-maximal effect.
SMILES,MCF10A rereplic,KB-3-1 cytotox,ELG1 repair inh,SW480 rereplic,KB-V1 cytotox
Cc1cccc2cc(C#N)c(SCCN3CCCCC3)nc12,?,i,·,8.2µM*,?
Cc1cccc(N2CCN(C(=O)C3CCC(CNS(=O)(=O)c4cccs4)CC3)CC2)c1C (stereo not given),?,20.6µM*,9.2µM*,?,?
COc1cc(C(=O)Nc2cccc(C(C)=O)c2)cc(OC)c1OC,-1.5%,i,17.9%,-21.3%,i
O=[N+]([O-])c1ccc(N/N=C/c2cccc(O)c2O)cc1,23.1µM*,?,3.5%,?,i
COc1cccc(C(=O)/C=C2\Sc3ccccc3N2C)c1,18.4µM*,?,?,?,i
O=C(OCc1ccco1)c1ccc2c(c1)N(Cc1ccc([N+](=O)[O-])cc1)C(=O)c1ccccc1S2,·,i,·,·,?
CC1(C)CC(=O)C=C(c2ccc(-c3cnn(Cc4ccccc4)c3)cc2)C1=O,·,i,·,·,i
C(=C\c1nc2ccccc2[nH]1)/c1ccccc1,5.17µM*,18.4µM*,?,14.6µM*,i
CC(C)(C)NC(=S)Nc1cccc(C(F)(F)F)c1,?,?,11.6µM*,5.5%,i
CC1CC(C)CN(C(C(=O)NC2CCCCC2)c2cc3ccccc3o2)C1 (stereo not given),·,i,·,·,i
CN(C)CC1CCC/C(=C\c2ccc(OC(=O)/C=C/c3ccccc3)cc2)C1=O (stereo not given),4.0%,?,·,?,?
C[C@@H]1CCCCO[C@@H](CN(C)C(=O)c2ccncc2)[C@@H](C)CN([C@H](C)CO)C(=O)c2cc(NC(=O)Cc3ccccc3)ccc2O1,·,i,·,·,i
Cc1cccc(OCCn2c(-c3ccco3)nc3ccccc32)c1,251.6%[0.0737 µM],i,?,6.51µM*,i
Cc1cccn2c(=O)c3cc(C#N)c(=NC(=O)c4ccco4)n(Cc4ccco4)c3nc12,9.0%,?,0.0%,7.7%,i
CCc1oc2ccccc2c1C(=O)c1cc(Br)c(O)c(Br)c1,7.31µM*,i,-6.5%,-0.8%,i
O=C(CSc1nc(-c2ccccc2)nc2c1CCCC2)c1ccc(F)cc1,·,i,·,·,i
CCN1CCN(CCNC(=O)c2ccc(/C=C3/Sc4ccccc4N(Cc4cccc(Cl)c4)C3=O)cc2)CC1,20.6µM*,?,?,7.3%,?
COc1cccc(Nc2nc3cc(C)ccc3cc2C)c1,·,i,·,·,i
O=[N+]([O-])c1ccc(/C=N/NC(=S)Nc2ccc(Cl)cc2Cl)s1,?,?,8.2µM*,20.6µM*,?
O=C(Cn1ncc2ccsc2c1=O)N1CCN(c2ccccc2)CC1,·,i,·,·,i
COc1cc(OC)cc(-c2nc3ccccc3s2)c1,?,i,?,0.6%,?
Cc1cc(C(=O)Nc2sc3c(c2C#N)CCC(C)C3)no1 (stereo not given),9.2µM*,?,?,?,11.6µM*
COc1cccc(NC2c3ccccc3C(=O)N2Cc2ccccc2Cl)c1 (stereo not given),?,i,-6.3%,20.6µM*,i
CCN(CC)S(=O)(=O)c1ccc(N2CCCC2)c(NC(=O)Cc2ccc(OC)cc2)c1,?,i,-26.1%,9.7%,23.1µM*
COc1ccc(CN2CCCC(C(=O)Nc3cccc(-n4cccn4)c3)C2)c(F)c1 (stereo not given),?,i,16.4µM*,?,i
COc1ccc(/C=C2/NC(=O)N(Cc3ccccc3F)C2=O)cc1OC,-2.4%,i,12.6%,-3.7%,i
COc1ccc(OC)c(Nc2c3c(nc4ccccc24)CCC3)c1,3.26µM*,1.03µM*,?,4.11µM*,3.66µM*
CCCCC(NC(C)=O)c1nc2ccccc2n1CCC (stereo not given),1.1%,i,-27.5%,-0.9%,20.6µM*
CCn1c2c(c3cc(OCC(C)C)ccc31)CCCC2=O,-0.7%,i,-4.7%,-7.1%,i
CCN(C[C@H]1N[C@@](Cc2ccccc2)(C(=O)OC)[C@H]2C(=O)N(C)C(=O)[C@@H]12)S(=O)(=O)c1ccc(C(F)(F)F)cc1,?,i,23.1µM*,6.7%,i
